KCNQ2 pot – potentiators of rat KCNQ2 potassium channel; CHO-K1 KCNQ2, FluxOR thallium flux fluorescence; active compounds read high; B-score at 10 µM; 310,000 tested, 0.54% active; AID 2239, 2010;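 active = fluorescence ratio B-score at least 3 SD of library B-scores, with initial fluorescence B-score within 3 of them, cut at about 5.3 in these data; same plate scores as AID 2156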;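 note: B-score of peak minus minimum over baseline fluorescence ratio after K+ and Tl+ stimulus; positive B-score means potentiation of KCNQ2 with more thallium influx and brighter signal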
KCNQ2 block – rat KCNQ2 potassium channel inhibitors, primary screen, cell-based, CHO-K1, FluxOR thallium flux, B-score; 20 min; active compounds read low; B-score at 10 µM; Potassium voltage-gated channel subfamily KQT member 2 (Rattus norvegicus), O88943; 310,000 tested, 1.1% active;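 active = fluorescence ratio B-score at most minus 3 library SDs, with starting brightness B-score within 2 library SDs, cut at about -5.5 in these data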
Kir21 conf inh – mouse Kir2.1 channel blockers, retest, confirmation, cell-based, FluxOR thallium flux, duplicate; shares compounds with KCNQ2 pot; Kir2.1-expressing cells, FluxOR thallium flux fluorescence; active compounds read low; AID 2032, 2009; Tl flux remaining, % of negative control (active compounds read low), % at 10 µM; 2,300 tested, 41% active;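 active = Primary-screen hit whose thallium flux fell at least 3 control SD below untreated wells in both duplicates, with normal baseline fluorescence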;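 note: 0% = blank wells without stimulus and 100% = stimulated no-compound controls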
HEK293 ctr – parental HEK293 activity in Kir2.1 inhibitor counter-screen. shares compounds with KCNQ2 pot. parental HEK293 cells, FluxOR thallium flux fluorescence; 0% = unstimulated blank wells. FluxOR signal as % of negative control (100 = no effect), % at 10 µM. 2,300 tested, 19% active. AID 2105;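 active = dye signal at least 3 control SD above or below untreated wells in both duplicates, raw fluorescence within 3, either direction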;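 note: percent is based on the flux ratio of peak minus minimum fluorescence over baseline F0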
CHO-K1 ctr – nonspecific thallium flux increase in parental CHO-K1, confirmation, counter-screen for KCNQ2 potentiator project, cell-based, FluxOR thallium flux, duplicate; shares compounds with KCNQ2 pot; parental CHO-K1 cells, FluxOR thallium flux fluorescence; zero = vehicle mean+3SD, 100% = vehicle-minus-blank window; activity increase over 3SD of controls, % at 10 µM; 1,200 tested, 43% active; AID 2282, 2010;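 active = signal rise of at least 3 SD above the untreated control mean, in both duplicate wells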;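 note: counter screen of KCNQ2 potentiator hits so any rise reflects channel-independent effects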
KCNQ1 pot spec – human KCNQ1 channel potentiation off-target, confirmation, selectivity assay for KCNQ2 potentiator project, cell-based, CHO, FluxOR thallium flux | activation over 3SD threshold, % at 10 µM | CHO KCNQ1 stable, FluxOR thallium flux fluorescence; beyond 3SD, as % of vehicle-control signal | shares compounds with KCNQ2 pot | 1,200 tested, 28% active;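 active = fluorescence ratio rise of at least 3 SD of vehicle wells above their mean, in both replicate wells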;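 note: 0% = vehicle mean plus 3 SD and 100% = vehicle minus unstimulated blank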
KCNQ2 pot confirm – rat KCNQ2 channel potentiators, confirmation, cell-based, CHO, FluxOR thallium flux, duplicate. potentiation, less the hit threshold, % at 10 µM. 1,200 tested, 68% active. CHO-KCNQ2 cells, FluxOR thallium flux fluorescence. shares compounds with KCNQ2 pot. AID 2287, 2010;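 active = fluorescence ratio rising 3 SD or more over the vehicle control mean in both replicates, plus primary screen hit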;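 note: peak minus minimum thallium fluorescence divided by baseline after K/Tl stimulus; 0% = vehicle mean plus 3 SD and 100% = vehicle minus unstimulated blank difference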
Kir2-1 sel – mouse Kir2.1 channel activation off-target, confirmation, selectivity assay for KCNQ2 potentiator project, cell-based, HEK293, FluxOR thallium flux; shares compounds with KCNQ2 pot; HEK293 Kir2.1, FluxOR thallium flux fluorescence; activity over 3SD threshold, % at 10 µM; 1,200 tested, 2% active;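 active = fluorescence ratio rise of at least 3 SD above the vehicle-control mean, seen in both replicates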;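 note: 0% = vehicle mean plus 3 SD and 100% = vehicle minus no-stimulus blank window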
KCNQ2 W236L MoA – potentiators of retigabine-insensitive KCNQ2 W236L, mechanism study for KCNQ2 potentiator project, cell-based, rat KCNQ2 W236L, CHO, automated patch clamp; shares compounds with KCNQ2 pot; automated patch clamp current; current increase over 3SD of negative controls (%), active compounds read high, % at 25 µM; 940 tested, 10% active;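 active = current increase at least 3 SD of the untreated controls above them in both duplicate recordings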
* marks the source's active call; other numbers are inactive results; i = inactive; nt = not tested or not shown. Compounds with a hit are over-represented: about 1.6% of the library has one in this group of screens.

SMILES | KCNQ2 pot | KCNQ2 block | Kir21 conf inh | HEK293 ctr | others
CCN(CC)CCOC(=O)CCc1cccc2ccccc12 | 2.08 | i | nt | nt
COc1ccc(C(=O)N2CCN(S(=O)(=O)c3ccc(F)cc3)CC2)cc1OC | nt | i | nt | nt
CCn1cc(CN2CCCC(CNC(=O)COc3ccccc3OC)C2)c(C)n1 (centres undefined) | 0.58 | i | nt | nt
O=C(c1ccco1)N1CCN(C(=O)c2ccc(COc3ccc4c(c3)CCC4)o2)CC1 | nt | i | nt | nt
CCC1=NN(C(=O)c2ccccc2O)C(O)(c2ccccc2)C1 (centres undefined) | 10.5* | i | i | 148.5%* | CHO-K1 ctr=-13.2;KCNQ1 pot spec=-9.7;KCNQ2 pot confirm=14.2*;Kir2-1 sel=-37.1;KCNQ2 W236L MoA=i
C#CCn1c(=NC(=O)CSC(C)=O)sc2cc(F)ccc21 | 20.3* | i | i | i | CHO-K1 ctr=-4.8;KCNQ1 pot spec=-20.9;KCNQ2 pot confirm=62.3*;Kir2-1 sel=-33.8;KCNQ2 W236L MoA=36.2%*
CC(Oc1ccc(Br)cc1)C(=O)O/N=C(\N)c1ccncc1 (centres undefined) | nt | i | nt | nt
O=C(c1ccc(Cl)c(S(=O)(=O)N2CCCCCC2)c1)N1CCCC1 | 0.95 | i | nt | nt
Cc1c(C(=O)Nc2ccccc2)c2ccc(C(F)(F)F)cc2n1O | nt | i | nt | nt
FC(F)(F)c1cc(C(F)(F)F)c2ccc(N3CCN(c4ccc(Cl)cc4)CC3)nc2n1 | 1.75 | i | nt | nt
CCN1CCc2c(C#N)c(NCc3ccccc3)nc(N(CC)CC)c2C1 | 9.13* | i | i | i | CHO-K1 ctr=-8.3;KCNQ1 pot spec=-22.3;KCNQ2 pot confirm=31.4*;Kir2-1 sel=-49.5;KCNQ2 W236L MoA=i
Cc1nn(-c2ccccc2)c(C)c1NC(=O)COC(=O)C1CC(=O)N(CCc2ccccc2)C1 (centres undefined) | 0.86 | i | nt | nt
COc1ccc(C(C)=O)cc1CN(c1ccccc1OC)S(=O)(=O)c1cccs1 | 1.29 | i | nt | nt
CC(C)(C)OC(=O)NCCc1nnc(SCc2ccc(Cl)cc2Cl)o1 | -5.88 | -5.88* | 33.5%* | i
O=C(CSc1nc(O)cc(=O)n1-c1ccc(Cl)c(Cl)c1)Nc1ccc(Cl)cc1Cl | nt | i | nt | nt
CCc1ccc(NC(=O)CSc2nnnn2-c2cccnc2)cc1 | 0.14 | i | nt | nt
Nc1cc(-c2ccc(Cl)cc2)nn1S(=O)(=O)c1cccc2nsnc12 | 5.12 | i | nt | nt
COc1ccc(NC(=O)C(c2ccc(OC)cc2)N(C)C(=O)c2cnccn2)cc1 (centres undefined) | 6.44* | i | i | i | CHO-K1 ctr=0.6*;KCNQ1 pot spec=-24.9;KCNQ2 pot confirm=24.4*;Kir2-1 sel=-27.9;KCNQ2 W236L MoA=i
CC(C)c1ccc(-n2c(-c3ccccc3)c[n+]3c2CCc2ccccc2-3)cc1 | -7.43 | -7.43* | 20.0%* | i
CC1=CC(C)(C)N(C(=O)CNC2CCCCC2)c2cc(C)ccc21 | nt | i | 50.5%* | i
S=C(Nc1ccccc1)Nc1ccc(OCc2ccc(Cl)cc2Cl)cc1 | nt | i | nt | nt
C/C(=N\NS(=O)(=O)c1c(C)cc(C)cc1C)c1ccncc1 | nt | i | nt | nt
CC(=O)Nc1nc(C2CC2)cc(-c2ccccc2)c1C#N | nt | i | nt | nt
CCOC(=O)C1CCN(Cc2cccc(Oc3ccc(Cl)cc3)c2)CC1 | nt | i | nt | nt

High-throughput results (PubChem BioAssay)
